The campaign covered roughly 300,000 compounds. About 37,000 (12%) were called active. This is one part of a sample in which actives are shown more often than they occur. Values without a mark were called inactive. No stated cut-off is given here; in the data, active means max response mostly above about 13% (no sharp cut-off); inactive means mostly below about 14%.
Experiment: Cycloheximide Counterscreen for Small Molecule Inhibitors of Shiga Toxin; further: read at 38.3 µM for the half of the compounds with a filed dose; 0% is about no effect
Conditions: cell reporter, cycloheximide protein synthesis inhibition counterscreen; stronger effect = higher value

| SMILES | max response |
| --- | --- |
| Cc1cc(=O)n2nc(N3CCCC(C(=O)NCc4ccc(Cl)cc4)C3)sc2n1 (stereo not drawn) | -2.2% |
| COC(=O)c1ccc(CSc2nncn2C)cc1 | 62.2% (active) |
| COc1cccc(Nc2ncccc2C(=O)O)c1 | 48% (active) |
| O=C(NC1CCCCCC1)c1cccnc1Sc1ccc(Cl)cc1 | -2.31% |
| Cc1cc(-c2nc(C)c(-c3nnc(SCC(=O)Nc4ccccc4)n3C)s2)no1 | -3.06% |
| COCC1CCCN(Cc2cn[nH]c2-c2cc3ccccc3o2)C1 (stereo not drawn) | 7.39% |
| O=C(NCC(=O)N1CCN(c2ccccc2O)CC1)c1ccc2ccccc2c1 | 1.36% |
| Cc1onc(-c2ccccc2Cl)c1C(=O)OCC(=O)c1ccccc1 | 38.6% (active) |
| COC(=O)c1sccc1NC(=O)CCC1CCCC1 | 11% |
| CC(C)C[C@@H](COc1ccccc1)N1CCN(CC(C)C)CCC1=O | 12.1% |
| COc1ccc(OCc2ccc(-c3nc4ccccc4c(=O)n3N)o2)cc1 | 30.2% (active) |
| COC(=O)c1cccc(NS(C)(=O)=O)c1 | -1.63% |
| CC(C)(C)C(=O)CN1C2=NCCN2c2ccccc21 | -2.32% |
| CCc1ccc(CNC(=O)C2CCN(c3nnc(C)c4c(C)n(-c5ccc(C)cc5)nc34)CC2)cc1 | -4.27% |
| COc1ccc(-c2nc3n(c2Br)CCC3)cc1 | 45.3% (active) |
| CC(=O)Oc1ccc2c(=O)oc(-c3ccc([N+](=O)[O-])cc3)nc2c1 | 1.51% |
| Oc1ccc(/C=N/Nc2nc(-c3ccccc3F)nc3ccccc23)c(O)c1 | 15.1% (active) |
| COCCNC(=O)/C(C#N)=C/c1cccc(OCc2ccccc2)c1 | 4.87% |
| CCOC(=O)N/N=C/c1cccnc1 | 11.3% |
| COc1cc(/C=N/NC(=O)c2cccnc2)ccc1OC(=O)c1cccc(Br)c1 | -6.4% |
| CC(=O)c1c(C)[nH]c(C(=O)Nc2cc(S(=O)(=O)N(C)C)ccc2C)c1C | 6.78% |
| O=C(/C=C/c1ccccc1)N/C(=C/c1ccccc1)C(=O)Nc1ccccc1O | 8.16% |
| O=C(CSc1nnc(-c2ccc(NS(=O)(=O)c3ccccc3)cc2)o1)NCC1CCCO1 (stereo not drawn) | -1.17% |
| Cc1cccc(C(=O)OCC(=O)Nc2ccc(F)cc2)c1 | 10% (active) |

| SMILES | max response |
| --- | --- |
| COC(=O)CSc1nnc(-c2cccnc2)o1 | 12.2% |
| Cc1ccc(-c2noc(CSc3nnc(-c4ccccc4)n3C)n2)cc1 | -0.58% |
| Cc1cc(C(=O)NNS(=O)(=O)c2ccccc2C(F)(F)F)nn1C(C)(C)C | 7.74% |
| Cc1ccc(NC(=O)NCC(c2cccnc2)N2CCOCC2)cc1 (stereo not drawn) | -4.08% |
| CC(=O)NN1C(=O)c2ccccc2NC1c1ccccc1 (stereo not drawn) | -3.65% |
| NS(=O)(=O)c1ccc2nc(NC(=O)CS(=O)(=O)c3ccc(F)cc3)sc2c1 | 1.51% |
| Cc1c(C)c2ccc(OCC(=O)N3CCC(C(=O)O)CC3)c(C)c2oc1=O | -2.07% |
| O=C(c1ccc(Cl)cc1)c1cnc(Nc2ccccc2)s1 | 8.33% |
| CCOC(=O)CNc1nc(Cl)nc(Nc2ccccc2)n1 | 45.2% (active) |
| O=C(CCN1CCCCC1)N=Nc1c(O)[nH]c2ccccc12 | 2.5% |
| CCN1N=C(c2ccccc2)CCC1=O | -2.27% |
| Cn1c(SCc2c(F)cccc2Cl)nnc1-c1cnccn1 | 56.4% (active) |
| O=C(CCNC(=O)C1CCN(S(=O)(=O)c2ccccc2)CC1)NC1CC1 | 11.4% |
| CCC(Sc1nncn1C)C(=O)Nc1nnc(-c2ccc(Cl)cc2)s1 (stereo not drawn) | 11.6% |
| CN1CCN(C(=O)C(=O)c2cn(CC(=O)N3CCCC3)c3ccccc23)CC1 | -2.55% |
| COc1ccc(-c2cc(C(=O)N3CCN(c4ccc(F)cc4)CC3)no2)cc1 | -1.58% |
| CC1CCN(C(=O)CN(c2ccc(Oc3ccccc3)cc2)S(C)(=O)=O)CC1 | 0.761% |
| Cn1c(CCc2ccccc2)nnc1SCC(N)=O | -1.26% |
| Brc1ccc2nc(N3CCCC3)sc2c1 | 38.8% (active) |
| COc1ccc(CN(C)C(=O)CC(c2ccccc2)c2ccccc2)cc1 | -2.05% |
| Cc1cccc(-n2cc(CN3CCN(C(=O)c4ncn[nH]4)CC3)c(-c3cccc(F)c3)n2)c1 | 20.6% (active) |
| CCOC(=O)c1ccc(N=C2SC(C(=O)NC)CC(=O)N2CCc2ccccc2)cc1 (stereo not drawn) | 1.86% |
| C=CCOc1cccc(CNCc2cccnc2)c1 | 1.07% |
| CC(C)c1ccc(S(=O)(=O)N2CCN(C(=O)c3ccc(N4CCCC4)c([N+](=O)[O-])c3)CC2)cc1 | 21.7% |

| SMILES | max response |
| --- | --- |
| O=C(Nc1ccc(O)cc1)c1ccc(NC(=O)c2ccco2)cc1 | 31.9% (active) |
| COc1cccc(/C=N/Nc2ccc(Cl)nn2)c1 | 25.6% (active) |
| N#CC(=C1SC=CS1)c1nc(-c2ccccc2)cs1 | 58.5% (active) |
| COc1cccc(CNS(=O)(=O)c2ccc3c(c2)CC(C)N3C(=O)C2CCC2)c1 (stereo not drawn) | 8.91% |
| CCC(C)Sc1nc2c(cnn2-c2ccc(F)cc2)c(=O)[nH]1 (stereo not drawn) | 3.85% |
| Fc1cc(F)c2nc(N3CCOCC3)sc2c1 | 36.9% (active) |
| Cc1[nH]c2ccccc2c1SCC(=O)Nc1nccs1 | 29.5% (active) |
| Cc1cc(S(=O)(=O)N2CCOCC2)ccc1OCC(=O)Nc1cccc(C(F)(F)F)c1 | -3.96% |
| COc1ccc(CCNC(=O)CSc2nc(-c3ccc(OC)c(OC)c3)ccc2C#N)cc1 | -0.296% |
| COCCn1c(C)cc(C2=NNC(=Nc3ccc(F)cc3)SC2)c1C | 31.2% (active) |
| O=C(O)C1CC=CC2CCN(C3CCCCC3)C(=O)C21 (stereo not drawn) | -7.95% |
| Cc1ccc(NS(=O)(=O)c2ccc(-c3ccc(=O)[nH]n3)o2)c(C)c1 | -1.58% |
| c1ccc(CN=C2Nc3ccccc3CS2)nc1 | 36.1% (active) |
| CCOCCCNC(=O)C1(O)c2cc(Br)ccc2NC(=O)N1c1ccc(C)c(C)c1 (stereo not drawn) | -2.74% |
| COc1ccccc1CN1CCN(C(c2ccccc2)c2ccccc2)CC1 | -1.72% |
| c1ccc(-c2nnc(SCc3nc4ccccc4[nH]3)o2)cc1 | 10.9% |
| O=c1cc(-c2ccccc2)[nH]c2cc(F)ccc12 | -3.07% |
| CC1=C(C)C(=O)OC(C(C)C2CCC3C4CC=C5CC(OC6OC(COC7OC(CO)C(O)C(O)C7O)C(O)C(O)C6O)CC(O)C5(C)C4CCC23C)C1 (stereo not drawn) | 7.38% |
| CC(=O)c1c(C)n(-c2ccc(C)cc2)c2ccc(O)cc12 | -2.22% |
| CC(C)c1ccc2oc(=O)cc(CN3CCN(Cc4ccccc4)CC3)c2c1 | -1.81% |
| C/C(=N/NC(=O)c1ccn(C)n1)c1ccncc1 | 51.6% (active) |
| CC(=O)NC(Cc1c[nH]c2ccccc12)C(=O)NCCc1ccccc1 (stereo not drawn) | -4.02% |
| Nc1ccc(Nc2ccccc2)cc1 | -1.73% |
| CC(C)N1CCC(=NNc2ccc([N+](=O)[O-])cc2S(=O)(=O)N2CCOCC2)CC1 | -2.55% |

| SMILES | max response |
| --- | --- |
| CCc1nnc(NC(=O)CSCc2cc(=O)n3cc(C)sc3n2)s1 | 1.44% |
| CCOc1ccc2nc(Cl)c(C3CC(c4ccccc4)=NN3C(=O)c3cccs3)cc2c1 (stereo not drawn) | -1.42% |
| Cc1cc(C)cc(NC(=S)NCc2ccc(F)cc2)c1 | -3.19% |
| CC(=O)N1C(C)c2ccccc2C(C)(C)CC12CCCCC2 (stereo not drawn) | -1.42% |
| COc1ccc(S(=O)(=O)NCCOc2ccccc2)cc1F | -4.53% |
| COc1ccc(S(=O)(=O)N2CN(CCc3ccc(OC)c(OC)c3)c3nc4ccccc4nc32)cc1 | -0.593% |
| Cc1cccc(NC(=O)c2cccnc2Cl)n1 | 24.1% (active) |
| Cc1[nH]c2ccccc2c1C(=O)COC(=O)c1c(-c2ccccc2)noc1C | -1.13% |
| CCOc1ccc(Br)cc1CSC(=N)N | -0.921% |
| CC1CCc2c(sc(NC(=O)c3ccc(Cn4cc(Br)cn4)o3)c2C(N)=O)C1 (stereo not drawn) | 0.185% |
| COc1ccc(CN(C)Cc2nc3cc(OC)c(OC)cc3c(=O)[nH]2)c(OC)c1 | -2.17% |
| CC/C(=N\NC(=O)c1ccccc1Cl)c1ccc(Br)s1 | -0.594% |
| O=C1CN(C(=O)c2ccccc2F)C(c2ccc(F)cc2)c2cc(F)ccc2N1 (stereo not drawn) | -4.28% |
| CN(CC(=O)Nc1ccccc1F)CC(=O)Nc1ccccc1Br | 27.5% |
| CCOc1c2ccc(C(=O)NCc3ccc(OC(F)(F)F)cc3)cc2nn1C | -3.46% |
| COc1cc(Nc2nc3ccc(Cl)cc3n3cnnc23)cc(OC)c1OC | -8.65% |
| CCCc1ccc(OCCNC(=O)c2ccco2)cc1 | 37.4% (active) |
| CCc1ccccc1NC(=O)c1ccc2snnc2c1 | -0.462% |
| O=C(CCCN1CCc2[nH]c3ccc(F)cc3c2C1)c1ccc(F)cc1 | -1.91% |
| O=C(c1n[nH]c2c1CCC2)N1CCCC(Nc2cccc(F)c2)C1 (stereo not drawn) | 10.7% |
| Cc1cc(=O)[nH]c(SCC(=O)N2c3ccccc3CC2C)n1 (stereo not drawn) | 1.01% |

From PubChem BioAssay AID2314 (National Center for Advancing Translational Sciences (NCATS), 2010)
